This is an account of results in PubChem BioAssay.

Records with an inconclusive call do not appear. Calls of active or inactive are those of the source.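 How the source made its calls, unless noted: active means viability increase at or above a cutoff of the median across tested compounds plus 3 SD (cut at about 8.5% in these data, passing the limit was not always enough); inconclusive means some gains above the cutoff, reason not given; inactive means the rest.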

Assay [1] in a line: reducers of endogenous Her2 protein level, primary screen, SKBR3 breast tumor cells, AlphaScreen, ATP viability (AID 461;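 active means Her2 level under about 52% in both replicate screens, with viability over 70% of control, limit read from the data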;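 on Her2 level: lower value means less Her2 protein in the cells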;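 on viability: percent of carrier control wells set as 100% viability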). The following applies: 18-24 h, measured here: SKBR3 viability, ATP luminescence, at 10 µM. (In Alpha technology, singlet oxygen from a donor bead excites a nearby acceptor bead.)
Assay [2] concerns the target Receptor tyrosine-protein kinase erbB-2 (Homo sapiens) (UniProt P04626). The assay is described as above. The following applies: 18-24 h, at 10 µM, stronger effect = lower value.
A short description of assay [3]: SK-BR-3 cell growth inhibitors, pilot screen, 24 h, human (AID 572;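 active means viability at or below 10% of carrier control in both of two separate runs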;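 further: compound exposure lasted between 18 and 24 h rather than exactly 24 h; 100% = carrier-treated control wells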). Conditions: SK-BR-3 viability, CellTiter-Glo luminescence, at 10 µM, stronger effect = lower value. Background: In ATP-based viability assays light output follows the ATP content of the culture.
The nature of assay [4]: HUVEC growth inhibition – cell-based, human, primary screen (AID 575;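 active means viability at or below 30% in both replicate assays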;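 further: 100% = median of untreated cell wells with 0.1% DMSO on each plate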). The following applies: HUVEC proliferation, CellTiter-Glo luminescence, 72 h; at 10 µM; stronger effect = lower value.
Assay [5] in a line: growth inhibitors of H69AR lung tumor, primary screen, human, duplicate replicates (AID 580;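 active means viability at or under a set limit in both replicates, limit being median viability minus 3 SD, cut at about 48% in these data, passing the limit was not always enough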;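 further: 100% = mean luminescence of untreated wells and 0% = no signal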). The following applies: H69AR lung tumor cells viability, ATP luminescence, 72 h; at 10 µM; stronger effect = lower value.
Assay [6] is described as follows: reversal of MRP1-mediated doxorubicin resistance, pilot screen, H69AR cells, doxorubicin co-treatment (AID 601;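 active means viability loss from added drug above about 55%, and viability with drug at most 40%, in both replicates, limit read from the data, passing the limit was not always enough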). The following applies: CellTiter-Glo, 72 h, at 10 µM; for differential viability (reversal): stronger effect = higher value.
Assay [7] can be described thus: 384-well plate pilot, post-Golgi transport modulator project, inhibition of yeast transport mutant growth (AID 636; in the data active means inhibition above about 31%). The following applies: absorbance 615 nm, about 18 h, stronger effect = higher value.
Assay [8] in a line: growth suppression of yeast trafficking mutant, preliminary HTS, modulators of trafficking downstream of Golgi apparatus project, 1536-format plate, OD 615 nm (AID 637; in the data active means inhibition above about 30%). The following applies: yeast transport mutant growth, absorbance 615 nm, 18 h; stronger effect = higher value.
Assay [9] can be described thus: OD615 S. cerevisiae growth inhibition, permissive medium, pilot counter-assay, permissive growth control for S. cerevisiae lifespan shortening project (AID 705;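 active means growth inhibition above 25% in both replicates, a cutoff set 3 SD above the mean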). The following applies: OD615, 24 h, at 10 µM, stronger effect = higher value.
Assay [10] can be described thus: Restrictive medium S. cerevisiae growth inhibition, OD615, pilot screen of yeast lifespan reduction project, restrictive growth control (AID 706;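 active means growth inhibition above a set limit, 3 SD over mean compound inhibition, in both replicates, cut at about 43% in these data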;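 further: modified DeaD lifespan yeast strain shifted to restrictive glucose medium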). Conditions: OD615, 48 h, at 10 µM, stronger effect = higher value.
Assay [11] is described as follows: viability gain of MRP-1-high H69AR cells under doxorubicin, pilot screen, MRP-1 activator project, CellTiter-Glo, duplicate (AID 807).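 Further: compound pretreatment 18-22 h then 72 h combined with doxorubicin; 0% = doxorubicin alone and 100% = vehicle without doxorubicin.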 The following applies: H69AR viability with doxorubicin, CellTiter-Glo luminescence; at 10 µM; stronger effect = higher value.
A short description of assay [12]: growth suppression of beta-catenin knockout HCT116, pilot screen, human colon tumor cells (AID 823;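 active means cell viability at or below a set limit in both duplicate runs, the limit being the all-compound median minus 4 SD, cut at about 23% in these data, passing the limit was not always enough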;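 further: 0% = wells killed by 20 µM Hyamine and 100% = untreated DMSO cell wells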). The following applies: CellTiter-Glo, 60 h, at 10 µM, stronger effect = lower value.
The nature of assay [13]: growth suppression of PTEN-deleted HCT116, pilot screen, cell-based, HCT116 clonal line, CellTiter-Glo (AID 824;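 active means viability at or below 27.92% in each of two runs, the all-compound median minus 4 SD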;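 further: 0% = 20 µM Hyamine control and 100% = vehicle cell control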). The following applies: 60 h, at 10 µM, stronger effect = lower value.
The nature of assay [14]: inhibitors of the yeast RAM network, pilot screen, dse1pr::URA3 reporter, 5-FOA selection (AID 869;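 active means inhibition over a set limit, the all-compound mean plus 3 SD, in both replicate runs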;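 further: 0% = DMSO wells with no growth and 100% = 10 µM 1-NA-PP1 with full growth; RAM network block rescues cells from 5-FOA so hits raise OD615 growth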). The following applies: S. cerevisiae dse1pr::URA3 5-FOA growth, OD615, 2 d; at 10 µM; stronger effect = higher value; strain carries analog-sensitive mutant Cbk1 kinase.
Assay [15] in a line: RAM signaling pathway blockade in yeast – S. cerevisiae, Pdr1DBD-CYC8 efflux-inhibited sensitized strain, primary screen (AID 1298;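 active means RAM network inhibition above 8.4% in each of two replicates, 3 SD over the compound average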;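 further: 0% = DMSO untreated cells without growth and 100% = 10 µM 1-NA-PP1 full growth; higher means more yeast growth rescued from 5-FOA killing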). The following applies: S. cerevisiae cbk1-as DSE1-URA3 strain, 5-FOA growth OD615, 2 d; at 50 µM; stronger effect = higher value.
Where [16] appears, read: H69AR cells + 2 uM doxorubicin, measured here: viability with 2 uM doxorubicin, stronger effect = lower value.
Where [17] appears, read: H69AR cells, compound alone cytotoxicity.

Chain of Receptor tyrosine-protein kinase erbB-2 (Homo sapiens) (P04626 whole entry, looked up): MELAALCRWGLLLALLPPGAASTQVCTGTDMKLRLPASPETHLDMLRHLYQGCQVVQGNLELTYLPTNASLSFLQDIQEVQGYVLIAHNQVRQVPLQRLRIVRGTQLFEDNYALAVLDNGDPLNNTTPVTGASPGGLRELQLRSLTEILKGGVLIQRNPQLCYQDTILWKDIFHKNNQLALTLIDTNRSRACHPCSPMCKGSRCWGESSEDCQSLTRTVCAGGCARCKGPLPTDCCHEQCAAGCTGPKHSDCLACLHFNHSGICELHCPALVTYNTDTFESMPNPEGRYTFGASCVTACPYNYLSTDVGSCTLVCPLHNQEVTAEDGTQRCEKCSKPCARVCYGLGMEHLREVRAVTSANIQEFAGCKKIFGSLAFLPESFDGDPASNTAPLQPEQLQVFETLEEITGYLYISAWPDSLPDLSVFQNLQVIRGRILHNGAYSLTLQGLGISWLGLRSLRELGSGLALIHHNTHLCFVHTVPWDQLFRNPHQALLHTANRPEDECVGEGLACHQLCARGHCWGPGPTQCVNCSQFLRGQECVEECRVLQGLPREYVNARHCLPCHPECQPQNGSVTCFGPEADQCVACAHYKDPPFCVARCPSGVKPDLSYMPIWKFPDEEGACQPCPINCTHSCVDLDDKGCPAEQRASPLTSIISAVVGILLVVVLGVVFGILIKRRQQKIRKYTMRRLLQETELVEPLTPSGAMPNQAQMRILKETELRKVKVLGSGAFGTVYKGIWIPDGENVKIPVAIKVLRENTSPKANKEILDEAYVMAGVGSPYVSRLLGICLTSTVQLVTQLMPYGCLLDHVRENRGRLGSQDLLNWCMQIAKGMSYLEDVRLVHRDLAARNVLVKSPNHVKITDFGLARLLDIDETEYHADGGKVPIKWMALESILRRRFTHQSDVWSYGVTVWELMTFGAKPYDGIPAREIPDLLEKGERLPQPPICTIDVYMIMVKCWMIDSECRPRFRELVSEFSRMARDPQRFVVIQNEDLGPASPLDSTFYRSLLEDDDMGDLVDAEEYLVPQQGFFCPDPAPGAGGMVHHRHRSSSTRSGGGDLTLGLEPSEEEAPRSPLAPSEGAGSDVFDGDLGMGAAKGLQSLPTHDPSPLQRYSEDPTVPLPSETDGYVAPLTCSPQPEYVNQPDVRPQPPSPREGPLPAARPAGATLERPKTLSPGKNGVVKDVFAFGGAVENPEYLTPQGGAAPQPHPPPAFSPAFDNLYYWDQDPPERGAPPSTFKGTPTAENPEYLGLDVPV

Usually viability stands for a read-out of living cells in per cent, often relative to untreated cells. As usually defined, the inhibition is the drop in the measured response relative to a control, in per cent. As for `CCc1cc2c(=O)c(-c3nc4ccccc4[nH]3)coc2c(CN2CCC(C)CC2)c1O`, the viability in assay [1] is 96%; in [3], 96% (inactive); in assay [4] it was 99.1% (inactive); in [5], 82.6% (inactive); in [6] (setting [16]), 82%; in [6] (setting [17]), 82.6%. The results for the viability in assay [12] and in assay [13] were 92.3% (inactive) and 85.6% (inactive), respectively. Besides, the Her2 level in assay [2] is 116% (inactive). In addition, the differential viability (reversal) in [6] (H69AR cells + 2 uM doxorubicin) was 0.66% (inactive). For the same molecule, the inhibition is -1.03% (inactive) in assay [7], 1.83% (inactive) in [8] and -0.2% (inactive) in assay [14]. Moreover, the growth inhibition is 6.25% (inactive) in assay [9] and 18.5% (inactive) in [10]. The viability increase in assay [11] is -2.14% (inactive). Moreover, in assay [15], the RAM network inhibition is -2.41% (inactive).

Turning to `CC(=O)N1CCc2c(sc(NC(=O)c3ccc(S(=O)(=O)N(C)C)cc3)c2C#N)C1`, the viability in [1] was 83.5%; in assay [3], 83.5% (inactive); in [4], 73.3% (inactive); in assay [5], 87.5% (inactive); in assay [6] (setting [16]), 81.5%; in assay [6] (setting [17]), 87.5%. The values for the viability in [12] and in [13] were 104% (inactive) and 94.3% (inactive), respectively. For the same molecule, in assay [2], the Her2 level was 105% (inactive). For the same molecule, the differential viability (reversal) in assay [6] (H69AR cells + 2 uM doxorubicin) is 5.97% (inactive). The inhibition in assay [7] is -2.27% (inactive); in assay [8], -5.41% (inactive); in assay [14] it was 0.115% (inactive). The growth inhibition is -4.59% (inactive) in assay [9] and 4.39% (inactive) in assay [10]. Besides, the viability increase in assay [11] was -3.73% (inactive). Also, in [15], the RAM network inhibition was 1.67% (inactive).

As to `CCOc1ccc(Cn2nnc(C(=O)Nc3ccc(OC)cc3OC)c2N)cc1`, the viability is 96.5% in [1]; 96.5% (inactive) in [3]; 67.5% (inactive) in assay [4]; 102% (inactive) in assay [5]; 99.8% in assay [6] (setting [16]); 102% in [6] (setting [17]). Also, the viability is 83.3% (inactive) in [12] and 82.8% (inactive) in assay [13]. Further, in assay [2], the Her2 level is 102% (inactive). Also, the differential viability (reversal) in assay [6] (H69AR cells + 2 uM doxorubicin) is 2.46% (inactive). The inhibition was -1.07% (inactive) in [7], -5.9% (inactive) in assay [8] and 3.14% (inactive) in assay [14]. In addition, the growth inhibition in assay [9] is -10.3% (inactive); in assay [10], -9.57% (inactive). The viability increase in assay [11] is -4.36% (inactive). In assay [15], the RAM network inhibition was 4.87% (inactive).

As for `CC1CN(c2c3c(nc4ncnn24)CCCC3)CC(C)O1` (centres undefined), the viability in assay [1] was 89.5%; in assay [3] it was 89.5% (inactive); in assay [4], 102% (inactive); in assay [5], 90.7% (inactive); in assay [6] (setting [16]), 86.2%; in [6] (setting [17]), 90.7%. In addition, the viability in [12] is 88.9% (inactive); in [13], 90.8% (inactive). The Her2 level in assay [2] was 88% (inactive). Further, the differential viability (reversal) in assay [6] (H69AR cells + 2 uM doxorubicin) is 4.54% (inactive). The inhibition in assay [7] was -4.87% (inactive); in assay [8], 2% (inactive); in assay [14] it was 1.57% (inactive). For the same molecule, the results for the growth inhibition in [9] and in [10] were 3.17% (inactive) and -4.12% (inactive), respectively. Also, in [11], the viability increase was -1.41% (inactive). Besides, the RAM network inhibition in [15] was -1.85% (inactive).

On to `O=C(NCCN1C(=O)C2C3C=CC(C3)C2C1=O)N1CCCCC1` (centres undefined), for which the viability was 122% in [1]; 122% (inactive) in [3]; 100% (inactive) in assay [4]; 103% (inactive) in assay [5]; 96.5% in assay [6] (setting [16]); 103% in assay [6] (setting [17]). Besides, the viability is 102% (inactive) in [12] and 95.1% (inactive) in [13]. Moreover, the Her2 level in assay [2] is 112% (inactive). The differential viability (reversal) in [6] (H69AR cells + 2 uM doxorubicin) is 6.97% (inactive). The inhibition in [7] was 4.93% (inactive); in assay [8], -4.83% (inactive); in assay [14], 2.13% (inactive). Also, the growth inhibition is -11.7% (inactive) in [9] and 0.245% (inactive) in [10]. The viability increase in assay [11] was -0.67% (inactive). In assay [15], the RAM network inhibition is 3.08% (inactive).

On to `CC(=O)c1cccc(NC(=O)CCOc2ccccc2)c1`, for which the viability in [1] is 96%; in assay [3], 96% (inactive); in assay [4], 106% (inactive); in assay [5], 98.3% (inactive); in assay [6] (setting [16]), 96.3%; in assay [6] (setting [17]) it was 98.3%. In addition, the viability was 102% (inactive) in assay [12] and 95% (inactive) in assay [13]. Further, the Her2 level in assay [2] is 121% (inactive). In addition, in assay [6] (H69AR cells + 2 uM doxorubicin), the differential viability (reversal) was 1.96% (inactive). The figures for the inhibition in assay [7], in assay [8] and in assay [14] were 1.04% (inactive), -12.8% (inactive) and 1.27% (inactive), respectively. The growth inhibition in [9] is 5.62% (inactive); in assay [10], 4.36% (inactive). In assay [11], the viability increase is -1.33% (inactive). The RAM network inhibition in assay [15] is 1.57% (inactive).

For the molecule `Cc1nc2sc(C(c3cccs3)N3CCC(C(N)=O)CC3)c(O)n2n1` (centres undefined), the viability was 92.5% in [1]; 92.5% (inactive) in [3]; 100% (inactive) in assay [4]; 91.8% (inactive) in [5]; 96.2% in [6] (setting [16]); 91.8% in assay [6] (setting [17]). Also, the viability is 101% (inactive) in assay [12] and 94.2% (inactive) in [13]. The Her2 level in assay [2] is 128% (inactive). In addition, the differential viability (reversal) in [6] (H69AR cells + 2 uM doxorubicin) was -4.42% (inactive). Further, the inhibition is -3.73% (inactive) in assay [7], -1% (inactive) in assay [8] and 0.69% (inactive) in [14]. Besides, the results for the growth inhibition in assay [9] and in [10] were -0.435% (inactive) and 3.77% (inactive), respectively. Further, the viability increase in [11] is -0.3% (inactive). For the same molecule, the RAM network inhibition in assay [15] is 4.12% (inactive).
